Experiment [1] is described as follows: qHTS assay to identify small molecule antagonists of the androgen receptor (AR) signaling pathway using the MDA cell line in the presence of 0.5 nM R1881 - cell viability counter screen (AID 1259242). Further: nearly all actives have a fitted effect of over 45% in size. A digest of the protocol: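 qHTS format. MDA-kb2 (MMTV-luc, AR/GR responsive) + cpd + 0.5 nM R1881 final, 16 hr 37C/0% CO2 → CellTiter-Fluor 30 min → fluorescence intensity.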

The nature of experiment [2]: qHTS assay to identify small molecule phospholipidosis (PLD) inducers (AID 1259344; active means well fitted curve in the direction sought with a large enough effect; an effect the other way counts as inactive or inconclusive). The essentials:
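Read-out is LipidTOX Red fluorescence (ex 595/em 615) imaged in HepG2 cells after 24 h compound exposure at 37 C, with Hoechst nuclear counterstain (ex 352/em 461) allowing per-cell normalisation.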

Experiment [3] in a line: qHTS assay to identify small molecule HDAC inhibitors (AID 1259364).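 Further: wild-type HCT-116 cells with endogenous class I/II HDAC activity; top concentration of the series differs between compounds; nearly all actives have a fitted effect of over 45% in size.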 The essentials: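 Quantitative high-throughput format: overnight-seeded HCT-116 cells got compounds for 2 hr at 37C; HDAC-Glo I/II reagent added, 30 min RT, luminescence measured.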
The nature of experiment [4]: qHTS assay to identify small molecule HDAC inhibitors - cell viability counter screen (AID 1259365). Further: series mostly up to about 92 µM; nearly all actives have a fitted effect of over 50% in size. The essentials: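 Wild-type HCT-116 cells, 1,500/well, cultured overnight, then compound-treated 2 h at 37 C. Viability measured as ATP luminescence with CellTiter-Glo after 30 min at room temperature.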
Experiment [5] is described as follows: qHTS assay to identify small molecule antagonists of the sonic hedgehog signaling (Shh) pathway - cell viability counter screen (AID 1259367). Further: nearly all actives have a fitted effect of over 55% in size. Further: potency means the concentration at half of the fitted maximal effect. A digest of the protocol:
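Fluorescence read-out (CellTiter-Fluor, 1 hr at 37C) taken after 23 hr compound treatment of 3T3 Gli1-Luc cells stimulated with conditioned medium. Cells were seeded at 2,000 per well and pre-incubated 4 hr.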

A short description of experiment [6]: qHTS assay to identify small molecule agonists of the sonic hedgehog signaling (Shh) pathway (AID 1259368; calls by dose curve;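 further: NIH/3T3-derived 3T3Gli1-Luc cells carrying a stable Gli1-driven firefly luciferase reporter; series mostly up to about 92 µM; nearly all actives have a fitted effect of over 15% in size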). The essentials: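 Quantitative high-throughput format using a Gli1-driven firefly luciferase reporter line derived from NIH/3T3 cells. After a 24 hr compound treatment at 37 C and 5% CO2, luminescence reported Gli1 response element activity.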
Experiment [7] in a line: qHTS assay to identify small molecule antagonists of the sonic hedgehog signaling (Shh) pathway (AID 1259369; calls by dose curve; further: nearly all actives have a fitted effect of over 45% in size; further: potency means the concentration at half of the fitted maximal effect). The essentials:
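Stable Gli1-Luc reporter NIH/3T3 clone; quantitative HTS in stimulated mode with conditioned medium. Luminescence measured after 24hr compound treatment at 37 C.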

Experiment [8] has as its target Estrogen receptor beta (Homo sapiens) (UniProt Q92731). The experiment in a line: qHTS assay to identify small molecule agonists of the estrogen receptor beta (ER-beta) signaling pathway (AID 1259377; active means well fitted activation curve with a large enough effect in the signal ratio in the repeat runs, not every such curve was filed as active; the % refers to the signal ratio). The essentials: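 ER-beta-UAS-bla HEK293T cells in medium with 2% charcoal-stripped FBS were exposed to compounds for 16 h at 37C. Beta-lactamase reporter activity was read as fluorescence after 2 h with LiveBLAzer B/G FRET substrate at room temperature.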

Experiment [9] has the same target. In words: qHTS assay to identify small molecule antagonists of the estrogen receptor beta (ER-beta) signaling pathway (AID 1259378; active means well fitted inhibition curve with a large enough effect in the signal ratio in the repeat runs, not every such curve was filed as active; the % refers to the signal ratio). The essentials:
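ER-beta-UAS-bla HEK293T cells in 2% charcoal-stripped FBS medium treated with compound plus 1nM final 17-beta-estradiol for 16 hr at 37C. Beta-lactamase reporter read by FRET substrate fluorescence after 2 hours at room temperature.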

The nature of experiment [10]: qHTS assay to identify small molecule agonists of the androgen receptor (AR) signaling pathway in the presence of an antagonist - cell viability counter screen (AID 1259379).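 Further: MDA-kb2 human breast cancer cells carrying an MMTV luciferase reporter; series mostly up to about 92 µM; nearly all actives have a fitted effect of over 25% in size.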 The essentials:
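Nilutamide-containing (3.0uM final) MDA-kb2 cultures, 3,000 cells/well, were treated with compounds across 15 concentrations. After 16 hr at 37C with no CO2, cell viability was determined by CellTiter-Fluor fluorescence in the luciferase assay wells.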

A short description of experiment [11]: qHTS assay to identify small molecule antagonists of the estrogen receptor beta (ER-beta) signaling pathway - cell viability counter screen (AID 1259382). Further: series mostly up to about 92 µM; nearly all actives have a fitted effect of over 55% in size. A digest of the protocol:
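Viability is scored by CellTiter-Glo luminescence (30 min, room temperature) in ER-beta-UAS-bla HEK293T wells already read for reporter fluorescence. Compound exposure lasts 16 hr at 37C alongside 1nM 17-beta-estradiol in charcoal-stripped serum medium.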

Experiment [12] can be described thus: qHTS assay to identify small molecule agonists or antagonists of the thyroid stimulating hormone receptor (TSHR) signaling pathway - wild type cell line counter screen (AID 1259384; calls by dose curve). The essentials: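 Wild-type Hek293 cells, 800/well, 18 h at 37C, then compound with Ro20-1724 for 30 min RT. cAMP by HTRF (cAMP-d2/anti-cAMP cryptate), 1 h RT, fluorescence read. 15 concentrations, triplicates.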

The target in experiment [13] is Thyrotropin receptor (Homo sapiens) (UniProt P16473). In words: qHTS assay to identify small molecule antagonists of the thyroid stimulating hormone receptor (TSHR) signaling pathway (AID 1259385; calls by dose curve; further: nearly all actives have a fitted effect of over 20% in size). The essentials: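 TSHR-HEK293 cells (800/well) plated 18 h, then compounds with Ro20-1724 and TSH at 1.5 ng/mL final, 30 min at room temperature. cAMP quantified by HTRF (cAMP-d2/anti-cAMP-cryptate, 1 h); 15 concentrations in triplicate.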
Sequence of Thyrotropin receptor (Homo sapiens) (P16473 whole entry, looked up): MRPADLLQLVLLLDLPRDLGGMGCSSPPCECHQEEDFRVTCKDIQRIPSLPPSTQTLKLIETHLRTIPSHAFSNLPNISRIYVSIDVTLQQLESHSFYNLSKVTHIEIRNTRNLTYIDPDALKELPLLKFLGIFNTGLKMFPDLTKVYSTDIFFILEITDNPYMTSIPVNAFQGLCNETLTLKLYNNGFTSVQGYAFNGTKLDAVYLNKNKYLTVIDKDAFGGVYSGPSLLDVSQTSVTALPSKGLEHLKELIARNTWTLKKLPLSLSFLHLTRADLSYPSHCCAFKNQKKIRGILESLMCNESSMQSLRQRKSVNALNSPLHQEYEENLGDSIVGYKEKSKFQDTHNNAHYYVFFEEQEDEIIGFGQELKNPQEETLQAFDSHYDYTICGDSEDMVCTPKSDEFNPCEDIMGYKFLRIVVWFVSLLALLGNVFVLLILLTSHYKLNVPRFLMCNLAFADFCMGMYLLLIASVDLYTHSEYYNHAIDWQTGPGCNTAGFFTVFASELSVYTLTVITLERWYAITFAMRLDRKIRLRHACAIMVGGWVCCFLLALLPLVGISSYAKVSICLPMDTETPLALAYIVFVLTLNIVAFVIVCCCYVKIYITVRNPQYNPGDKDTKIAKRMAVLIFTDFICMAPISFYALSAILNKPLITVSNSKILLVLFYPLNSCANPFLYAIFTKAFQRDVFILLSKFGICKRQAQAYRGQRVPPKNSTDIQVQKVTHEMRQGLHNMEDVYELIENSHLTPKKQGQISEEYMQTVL

Experiment [14] in a line: qHTS assay to identify small molecule agonists of the estrogen receptor alpha (ER-alpha) signaling pathway in the presence of an antagonist - cell viability counter screen (AID 1259386).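 Further: series mostly up to about 92 µM; cells exposed to compounds for 22 h at 37 °C before the viability read; nearly all actives have a fitted effect of over 30% in size.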 A digest of the protocol:
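In this counter screen, compound effects on VM7Luc4E2 viability were tested in the presence of the antagonist ICI-182,780 at 10.0nM final. Compounds were dosed at 15 concentrations, exposure lasted 22hr, and the CellTiter-Fluor signal was read.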

Experiment [15] is described as follows: qHTS assay to identify small molecule agonists of the sonic hedgehog signaling (Shh) pathway - cell viability counter screen (AID 1259366). Further: nearly all actives have a fitted effect of over 50% in size. Further: potency means the concentration at half of the fitted maximal effect. A digest of the protocol:
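NIH/3T3-derived Gli1-Luc reporter cells, 2,000 per well, received compound after 4 h and were treated about 23 h at 37C. Viability measured in the same wells by CellTiter-Fluor fluorescence after 1 h.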

Experiment [16] is described as follows: qHTS assay to identify small molecule agonists of the estrogen receptor beta (ER-beta) signaling pathway - cell viability counter screen (AID 1259380). Further: nearly all actives have a fitted effect of over 30% in size. A digest of the protocol: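 Steps: plate ER-beta-UAS-bla HEK293T cells, rest 6 hr; add compounds in DMSO; incubate 16 hr at 37C, 5% CO2; add FRET substrate 2 hr; add CellTiter-Glo, wait 30 min at room temperature; read luminescence.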

For experiment [17], the target named is Estrogen receptor (Homo sapiens) (UniProt P03372). The experiment in a line: qHTS assay to identify small molecule antagonists of the estrogen receptor alpha (ER-alpha) signaling pathway using the BG1 cell line in the presence of 0.1 nM 17-beta-estradiol (AID 1259244). Further: nearly all actives have a fitted effect of over 50% in size. The essentials: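 Reporter is a stably transfected luciferase under four estrogen responsive elements in VM7Luc4E2 cells expressing native full-length ER-alpha; inhibition of 0.1 nM (final) 17beta-estradiol-driven signal over 22 h is read by luminescence.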
Sequence of Estrogen receptor (Homo sapiens) (P03372 whole entry, looked up): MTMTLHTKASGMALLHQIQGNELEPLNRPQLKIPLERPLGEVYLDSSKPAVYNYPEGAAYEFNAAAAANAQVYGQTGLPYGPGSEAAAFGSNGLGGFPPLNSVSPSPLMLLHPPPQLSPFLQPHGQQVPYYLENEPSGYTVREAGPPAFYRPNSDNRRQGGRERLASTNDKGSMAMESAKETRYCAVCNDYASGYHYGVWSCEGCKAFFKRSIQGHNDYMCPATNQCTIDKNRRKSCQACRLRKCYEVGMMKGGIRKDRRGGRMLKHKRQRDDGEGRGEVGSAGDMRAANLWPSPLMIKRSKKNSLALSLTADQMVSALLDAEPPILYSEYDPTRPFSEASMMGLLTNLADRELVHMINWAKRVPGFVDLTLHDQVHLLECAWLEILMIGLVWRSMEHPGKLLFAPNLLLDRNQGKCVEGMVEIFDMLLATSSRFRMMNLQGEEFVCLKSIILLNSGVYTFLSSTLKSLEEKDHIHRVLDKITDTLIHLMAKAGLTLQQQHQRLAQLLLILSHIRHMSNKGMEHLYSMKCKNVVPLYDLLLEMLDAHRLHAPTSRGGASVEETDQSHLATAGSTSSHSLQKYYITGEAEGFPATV

For experiment [18] the target is unchanged. The experiment in a line: qHTS assay to identify small molecule agonists of the estrogen receptor alpha (ER-alpha) signaling pathway in the presence of an antagonist (AID 1259383; calls by dose curve; further: top concentration of the series differs between compounds; nearly all actives have a fitted effect of over 15% in size). The essentials:
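Readout was ERE-driven luciferase luminescence in VM7Luc4E2 cells, which express full-length ER-alpha endogenously. Compounds were tested at 15 concentrations for 22hr alongside 10.0nM ICI-182,780 (final concentration).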

The target of experiment [19] is Androgen receptor (Homo sapiens) (UniProt P10275). The experiment in a line: qHTS assay to identify small molecule antagonists of the androgen receptor (AR) signaling pathway using the MDA cell line in the presence of 0.5 nM R1881 (AID 1259243). Further: potency means the concentration at half of the fitted maximal effect; nearly all actives have a fitted effect of over 50% in size. A digest of the protocol: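 Antagonist mode quantitative HTS in MDA-kb2 MMTV-luciferase cells, agonist R1881 at 0.5 nM final, 16 hr exposure at 37C and 0% CO2, luminescent detection.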
Sequence of Androgen receptor (Homo sapiens) (P10275 whole entry, looked up): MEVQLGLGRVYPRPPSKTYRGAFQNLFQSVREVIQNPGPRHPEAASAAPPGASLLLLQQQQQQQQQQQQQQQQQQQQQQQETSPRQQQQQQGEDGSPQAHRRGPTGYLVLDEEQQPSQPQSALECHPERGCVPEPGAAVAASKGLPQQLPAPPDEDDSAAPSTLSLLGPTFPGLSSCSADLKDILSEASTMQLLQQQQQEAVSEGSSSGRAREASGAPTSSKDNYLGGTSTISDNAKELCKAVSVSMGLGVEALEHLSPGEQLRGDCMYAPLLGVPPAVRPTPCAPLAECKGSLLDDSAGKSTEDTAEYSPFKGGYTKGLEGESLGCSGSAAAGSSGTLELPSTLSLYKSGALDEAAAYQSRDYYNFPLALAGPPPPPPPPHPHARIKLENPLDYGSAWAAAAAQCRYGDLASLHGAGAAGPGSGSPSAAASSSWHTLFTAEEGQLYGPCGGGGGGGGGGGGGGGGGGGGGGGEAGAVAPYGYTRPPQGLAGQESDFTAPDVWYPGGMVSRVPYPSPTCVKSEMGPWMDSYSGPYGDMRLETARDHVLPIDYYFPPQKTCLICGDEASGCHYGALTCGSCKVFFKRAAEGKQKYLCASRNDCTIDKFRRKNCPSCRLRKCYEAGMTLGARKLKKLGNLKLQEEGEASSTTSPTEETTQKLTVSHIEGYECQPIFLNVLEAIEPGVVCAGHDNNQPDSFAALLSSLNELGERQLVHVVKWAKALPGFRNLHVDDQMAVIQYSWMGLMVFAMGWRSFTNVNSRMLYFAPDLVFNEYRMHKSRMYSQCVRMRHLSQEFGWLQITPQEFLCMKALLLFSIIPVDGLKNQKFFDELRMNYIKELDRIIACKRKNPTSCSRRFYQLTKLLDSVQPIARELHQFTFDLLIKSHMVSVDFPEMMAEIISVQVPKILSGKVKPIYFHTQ

These results are taken from PubChem BioAssay (Tox21).

Molecules are shown by their SMILES. Inconclusive results are not listed. The source made the active and inactive calls. Unless noted, the call rests on the fitted dose curve; in most records, active means well fitted curve in the direction sought with a large enough effect in the repeat runs; inconclusive means weak or mixed curves; inactive means no such curve, though single readings can be large; an effect the other way counts as inactive or inconclusive.

Sequence of Estrogen receptor beta (Homo sapiens) (Q92731 whole entry, looked up): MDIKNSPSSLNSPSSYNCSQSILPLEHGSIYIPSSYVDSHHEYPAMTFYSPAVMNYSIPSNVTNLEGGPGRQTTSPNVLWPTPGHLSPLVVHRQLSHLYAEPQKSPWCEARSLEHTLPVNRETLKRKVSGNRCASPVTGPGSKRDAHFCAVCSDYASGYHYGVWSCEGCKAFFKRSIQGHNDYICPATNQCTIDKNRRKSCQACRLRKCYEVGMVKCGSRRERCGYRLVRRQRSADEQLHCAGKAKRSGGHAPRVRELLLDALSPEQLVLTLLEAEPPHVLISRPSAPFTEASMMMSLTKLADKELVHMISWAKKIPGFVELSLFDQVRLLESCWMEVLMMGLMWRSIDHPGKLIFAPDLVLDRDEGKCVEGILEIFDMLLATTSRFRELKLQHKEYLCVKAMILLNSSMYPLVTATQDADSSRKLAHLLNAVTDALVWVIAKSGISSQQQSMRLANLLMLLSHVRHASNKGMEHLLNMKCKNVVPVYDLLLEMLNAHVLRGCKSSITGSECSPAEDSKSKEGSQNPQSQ

Turning to `CN1C[C@@H](NS(=O)(=O)N(C)C)C[C@@H]2c3cccc4c3c(cn4C)C[C@H]21`, the outcome in experiment [1], in experiment [2], in experiment [4], in experiment [6] and in [8] was inactive. The Potency result in experiment [3], in experiment [5], in experiment [7], in experiment [9], in [10] and in experiment [11] was “inactive” each time. Besides, the Potency entry in experiment [12], in [13] and in experiment [14] was “inactive” each time.

On to `ClCCOCOCCCl`, for which the result in experiment [1], in experiment [4], in experiment [6] and in [8] was inactive. For the same compound, the Potency result in experiment [3], in experiment [15], in experiment [5], in [7], in experiment [9] and in experiment [10] was “inactive” in each case. Further, the Potency result in [16], in experiment [11], in [12], in [13] and in experiment [14] was “inactive” in each case.

Consider `NC(=O)O`, for which the outcome in [1], in experiment [4] and in experiment [6] was inactive. The Potency result in [17], in [15], in experiment [5], in experiment [7], in experiment [10] and in experiment [16] was “inactive” throughout. Also, the Potency result in [11], in experiment [18], in [12], in experiment [13] and in [14] was “inactive” throughout.

Take `CC(C=O)Cc1ccc2c(c1)OCO2` (centres undefined): the result in [1], in [4], in experiment [6] and in [8] was inactive. In addition, the Potency entry in experiment [3], in [15], in experiment [5], in [7], in experiment [9] and in experiment [10] was “inactive” each time. The Potency entry in experiment [16], in [11], in experiment [12], in [13] and in experiment [14] was “inactive” in each case.

As for `Nc1n[nH]c(N)n1`, the result in experiment [1], in experiment [4], in [6] and in experiment [8] was inactive. The Potency entry in experiment [3], in experiment [15], in experiment [5], in [7], in [9] and in [16] was “inactive” in each case. Also, the Potency entry in [11], in experiment [12], in [13] and in experiment [14] was “inactive” in each case.

Turning to `CC(C)(C)OC(=O)c1ncn2c1[C@@H]1CCCN1C(=O)c1c(Br)cccc1-2`, the outcome in [1], in [2], in experiment [4] and in [6] was inactive. Also, the Potency result in experiment [3], in experiment [15], in experiment [5], in [7], in [9] and in experiment [11] was “inactive” each time. Also, the Potency result in experiment [12] and in experiment [14] was “inactive” throughout.

With `Nc1cc(Cl)ccc1O`, the result in [1], in experiment [4] and in [6] was inactive. Further, the Potency entry in experiment [17], in experiment [10], in experiment [11], in experiment [12] and in experiment [13] was “inactive” in each case. Moreover, the figures for the Potency in experiment [15], in experiment [5] and in experiment [7] were 59.1 µM (active), 29.6 µM (active) and 1.67 µM (active), respectively.

Regarding `CN(N=O)C(N)=O`, the result in [1], in experiment [4], in [6] and in [8] was inactive. The Potency result in [3], in experiment [15], in experiment [5], in experiment [7], in experiment [9] and in experiment [10] was “inactive” throughout. The Potency result in experiment [16], in experiment [11] and in [14] was “inactive” in each case.

Regarding `CN/C(=N\[N+](=O)[O-])NCC1CCOC1` (centres undefined), the outcome in experiment [1], in [4], in experiment [6] and in [8] was inactive. Also, the Potency result in experiment [3], in [15], in experiment [5], in experiment [7], in experiment [9] and in [10] was “inactive” each time. For the same compound, the Potency result in [16], in experiment [11], in experiment [12], in experiment [13] and in experiment [14] was “inactive” in each case.

`O=[N+]([O-])c1cccc2c([N+](=O)[O-])cccc12`: the Potency in [19] was 61.4 µM (active).
